# Screening data: PubChem BioAssay, The Scripps Research Institute Molecular Screening Center
# A selection: hits, their analogues and other compounds. The true share with any hit is near 4.1%.
# hgDAF-12 ag = activates the H. glycines DAF-12 receptor ligand-binding domain; HEK293 GAL4-hgDAF12 UAS-luciferase reporter, agonist luminescence; normalized to butyrate control; activation, % at 6.8 µM; hit rate 1.8% among 370,000; AID 687014;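 active means activation above a cutoff set at the mean of all screened compounds plus 3 SD, cut at about 10% in these data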;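 further: 0% = DMSO wells and 100% = sodium butyrate wells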
# ssDAF12 agonist = activators of S. stercoralis DAF-12 nuclear receptor; HEK293 ssDAF-12/GRIP1 lit1-tk-luc reporter, luminescence; % of 3 µM dafachronic acid response; activation, % at 6.8 µM; hit rate 1% among 370,000;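 active means activation above the mean over all tested compounds plus 3 SD, cut at about 0.9% in these data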;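 further: 0% = DMSO-only wells and 100% = 3 µM delta7-dafachronic acid wells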
# DAX1 inh-1 = NR0B1 (DAX1) inhibition; hit rate 0.99% among 340,000; HEK293 Gal4-DAX1 luciferase reporter, luminescence; inhibition, % at 6.75 µM;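 active means inhibition above the mean over all tested compounds plus 3 SD, cut at about 4.2% in these data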;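 further: 0% = DAX1-transfected cells with DMSO and 100% = empty-vector control cells with DMSO; inhibition shows as a rise in luminescence from relieved DAX1 repression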
# Target sequence (P51843 207-470 limits assumed): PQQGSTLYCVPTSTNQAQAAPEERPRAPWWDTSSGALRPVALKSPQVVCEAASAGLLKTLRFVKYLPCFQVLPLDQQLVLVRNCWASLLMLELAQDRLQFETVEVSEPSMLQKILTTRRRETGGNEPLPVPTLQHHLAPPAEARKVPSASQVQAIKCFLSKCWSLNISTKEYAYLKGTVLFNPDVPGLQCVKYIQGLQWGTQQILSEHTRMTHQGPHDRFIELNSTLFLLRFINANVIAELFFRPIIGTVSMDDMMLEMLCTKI
# hcDAF-12 act = activators of H. contortus DAF-12 nuclear receptor; HEK293 hcDAF-12 lit1-tk-luc reporter, luminescence; 0% DMSO, 100% Δ7-dafachronic acid; activation, % at 6.8 µM; hit rate 1.4% among 370,000; AID 652067;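 active means activation above the mean of all tested compounds plus 3 SD, cut at about 5.5% in these data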;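 further: 100% = response to 3 µM Δ7-dafachronic acid high control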
# DAX1 inh-2 = blocks DAX1 repression of SF-1 activated StAR promoter; HEK293T StAR-luciferase reporter, SF-1/DAX-1 repression relief; hit rate 1.1% among 370,000; inhibition, % at 6.8 µM; AID 652010;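 active means inhibition above the mean over all tested compounds plus 3 SD, cut at about 3.6% in these data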;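 further: 0% = DAX-1 cells with DMSO and 100% = cells lacking DAX-1 with DMSO; higher inhibition means more luminescence from relief of DAX-1 repression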
# * = called active by the depositor; / = not tested or not shown.
SMILES,hgDAF-12 ag,ssDAF12 agonist,DAX1 inh-1,hcDAF-12 act,DAX1 inh-2
C[C@H]1COc2cc(Br)ccc2S(=O)(=O)N1Cc1cn(CCC2OCCO2)nn1,0,-1,/,-1,0
CCn1c(COc2ccc(Cl)cc2)nnc1SCC(=O)Nc1ccccc1-c1ccccc1,-2,-2,/,-4,-3
CN1CCS/C1=C/C=C1\SC(=S)N(CC(=O)O)C1=O,2,0,0,2,0
COC(=O)c1c(NC(C)=O)sc(C(=O)Nc2ccccc2)c1C,7,-2,1,0,2
c1ccc(-c2noc(-c3ccncc3)n2)nc1,8,-1,1,3,3.8*
O=C(N=C1N(Cc2ccccc2)[C@@H](Cc2ccccc2)[C@]2(C=C3CCCCC3n3c(=O)n(-c4ccccc4)c(=O)n32)N1C(=O)OCc1ccccc1)c1ccccc1 (some centres undefined),1,-1,/,-1,0
Oc1ccc(Br)cc1-c1n[nH]c(=S)n1Cc1ccccc1,-2,-2,0,4,0
Cc1cccc(N2CCN(C(=O)CN3C(=O)C4CC=CCC4C3=O)CC2)c1C (centres undefined),11*,0,1,2,2
Cc1ccc(NC(=O)COC(=O)CC2CC3CCC2C3)cc1S(=O)(=O)N1CCOCC1 (centres undefined),-2,-2,0,0,3.6*
COC(=O)[C@H]1C[C@@]2(N3CCCC3)c3ccccc3N[C@H]2N1S(=O)(=O)c1ccc([N+](=O)[O-])cc1,3,-1,/,0,0
CCOc1ccc(C2N(c3ccc(Cl)cc3)C(=O)C3CCCN32)cc1OC (centres undefined),1,-1,1,2,2
CC(=O)N1N=C(c2ccc(C)cc2)OC1c1ccc(C(C)C)cc1 (centres undefined),4,-1,4.5*,1,1
COc1ccc(-c2nnn3c2Cn2c4ccccc4c(=O)n2[C@@H](C(C)C)C3)cc1,-3,0,/,-3,-2
CCOc1ccc(CN2CCN(Cc3cc4ccccc4[nH]3)CC2CCO)cc1 (centres undefined),1,2.0*,-2,5,0
Cc1cccc(OCC(=O)N/N=C/c2ccc3c(c2)OCO3)c1,1,1.2*,-1,0,0
CCOC(=O)n1ccc(C(=O)Nc2ccccc2F)n1,5,-1,0,0,1
CC1CCc2nn(CC(=O)N3CCCCCC3)cc2C1 (centres undefined),-1,-1,2,-1,0
O=C(Cc1c[nH]c2ccccc12)Nc1ccc(Nc2cccnc2)c(-c2cccc(Cl)c2)c1,-5,-2,/,-1,-1
C#CCN(C[C@H]1[C@H](OC(=O)NCCCCCC)[C@H](OC(=O)NCCCCCC)CN(C(=O)OC(C)C)N1C(=O)OC(C)C)S(=O)(=O)c1ccc(C)cc1,0,-1,/,-2,-1
CCOc1ccccc1C(=O)Nc1ccc2nc(C)[nH]c(=O)c2c1,2,-1,/,-2,-1
NC1=[N+](Cc2ccccc2)C(Cc2ccccc2)C2C(=C3CCCCC3n3c(=O)n(-c4ccccc4)c(=O)n32)N1 (centres undefined),3,-1,/,0,-1
Cc1ccc(-c2cc(NC(=O)Cc3c(C)[nH]c4ccccc34)ccc2Nc2cccnc2)cc1,1,-1,/,2,-2
Cc1ccc2nc(NC(=S)NC(=O)c3ccco3)sc2c1,12*,0,5.2*,3,1
O=C(O)c1ccccc1C(=O)c1ccc(N2CCOCC2)c([N+](=O)[O-])c1,1,1.1*,1,2,0
Cc1nnsc1-c1c(C(=O)N2CCOCC2)c(C)nn1-c1ccc(Cl)cc1,-1,-2,4.8*,0,0
SMILES,hgDAF-12 ag,ssDAF12 agonist,DAX1 inh-1,hcDAF-12 act,DAX1 inh-2
COc1cc(O)sc1C=Nc1ccc(Cl)cc1Cl,-1,1.1*,2,0,1
CCOc1ccc(C(=O)NCCCCNC(=O)c2ccc(OCC)cc2)cc1,6,-2,2,0,0
O=C(NCc1ccccc1)c1ccc(-c2ccccc2F)o1,10,0.9*,3,1,3
Nc1[nH]c(C(=O)c2ccccc2)c(-c2ccccn2)c1C(=O)c1c[nH]c2ccc(F)cc12,4,0,/,2,-1
Clc1ccc(-c2nc3cc(CN4CCCCC4)ccc3o2)cc1,11*,0,3,3,1
CCc1c(C)sc(NC(=S)N2CCN(CC)CC2)c1C(=O)OC,1,-2,5.2*,-2,0
COc1ccc(/C=C2\SC(=O)N(CCCC(=O)Nc3ccc(C(=O)O)cc3)C2=O)cc1,-21,-4,-5,-9,-7
Cc1ccsc1/C=N/Nc1nc(=O)[nH]nc1C,16*,0,2,2,2
CC(C)(C)N(Cc1cn(Cc2ccccc2)nn1)S(=O)(=O)c1ccccc1Br,3,-1,/,-1,0
CC(C)(C)OC(=O)NCc1ccccc1/C=C/S(=O)(=O)NCc1ccc(F)cc1,-1,-2,/,-2,-1
CC(CNC(=O)CCc1nnc(CCC2CCCCC2)o1)c1ccccc1 (centres undefined),4,-1,5.6*,0,0
Cc1nc([N+](=O)[O-])cn1CC(Cl)Cn1cc([N+](=O)[O-])nc1C,0,-1,/,1,-1
Cc1ccc(-c2cc3nc(-c4ccco4)cc(N4CCN(Cc5ccoc5)CC4)n3n2)cc1,1,-1,/,0,/
C[C@H](O)[C@@H]1CN2CCc3c([nH]c4c(-c5ccccc5)cccc34)[C@@H]2C[C@@H]1N(C)CC1CCCCC1,3,0,/,1,0
CCCN(CCC)CCCNC(=O)c1cc2c(=O)n(C)c3ccccc3c2n1C,0,0,7.8*,2,5.0*
CCCc1cc(C(=O)Nc2nccs2)cs1,12*,-1,0,4,3
c1ccc(-c2ccc(CNc3nc(-c4ccccn4)nnc3-c3ccccc3)cc2)cc1,-11,-2,/,-5,/
Cc1ccsc1C=Nc1ccc(O)cc1,/,/,1,/,/
CC(=O)Nc1ccc2c(c1)C(=Nc1ccccc1)c1ccccc1-2,2,-1,1,-2,-1
COc1ccc(OC)c(C2c3[nH]c4ccccc4c3C[C@H]3C(=O)N(C4CC4)CC(=O)N23)c1 (some centres undefined),2,0,0,5.8*,0
COC(=O)c1cc(-c2ccc(Oc3ccccc3)cc2)c(=O)n2c1CCC2,-3,-2,/,-2,-1
COC(=O)[C@]12C[C@H](CC(=O)N3CCOCC3)C(=O)N(Cc3cccc4ccccc34)C1=C[C@H](C(C)(C)C)O[C@@H]2C,1,-1,/,-2,0
O=C(C1CCCN(S(=O)(=O)c2cccc3ccccc23)C1)N1CCN(Cc2ccccc2)CC1 (centres undefined),0,-2,/,-1,-1
O=C(CNC(=O)c1cccc(S(=O)(=O)N2CCc3ccccc32)c1)Nc1ccccc1Br,-7,1.2*,-2,-2,-1
Cc1c(-c2nc(N)nc(Nc3ccccc3)n2)oc2ccccc12,11*,0,2,3,2
O=C(O)CCC(=O)Nc1ccccc1C(=O)N1CCN(c2ccc(Cl)cc2)CC1,3,-1,6.8*,-1,0
CCSc1nnc(NC(=O)C2CCCCC2)s1,5,0,4.7*,1,1
Cc1ccccc1-n1c(-c2ccoc2C)n[nH]c1=S,2,1.3*,-1,3,0
O=C(c1cccs1)n1ccc2ccc(-c3ccc4ccn(C(=O)c5cccs5)c4c3)cc21,0,0,/,4,1
